High-throughput results from PubChem BioAssay.
An excerpt weighted towards active compounds, which were near 2.2% of everything screened.
p-CIP stab down: p/CIP protein destabilization; Q05BA5; F442A p/CIP-EGFP cells, EGFP fluorescence, 16 h; decrease of EGFP signal, % at 10 µM; actives 0.01% (n = 290,000); AID 1984;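 active means EGFP signal decrease of at least 30% at 10 µM or well 3 SD below plate mean, unless failing retest; inactive means the rest, including hits failing retest or dose response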
PHOSPHO1 inh: blocks human PHOSPHO1 phosphatase activity | inhibition, % at 13.3 µM | Q8TCT1 | recombinant PHOSPHO1, absorbance phosphatase assay | actives 1.1% (n = 290,000) | AID 1565; in the data active means inhibition above about 60%
HDAC3 inhib: inhibitors of human histone deacetylase 3; recombinant HDAC3, fluorogenic peptide/trypsin coupled, fluorescence; actives 0.15% (n = 320,000); O15379; inhibition, % at 8.3 µM; in the data active means inhibition above about 26%, passing the limit was not always enough
GASC-1 inh: inhibitors of human GASC-1 (JMJD2C) demethylase. Q9H3R0. GST-JMJD2C(1-420) H3K9me3 demethylation, DELFIA europium. inhibition, % at 2.35 µM. actives 0.069% (n = 330,000);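 active means more than half of a compound's replicate wells show inhibition beyond 50%, single wells judged on their own value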;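 further: signal counts dimethyl H3K9 product captured on neutravidin plate; 0% = median of DMSO wells and 100% = 0.3 times that DMSO median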
Target sequence (Q9H3R0 1-420 limits assumed): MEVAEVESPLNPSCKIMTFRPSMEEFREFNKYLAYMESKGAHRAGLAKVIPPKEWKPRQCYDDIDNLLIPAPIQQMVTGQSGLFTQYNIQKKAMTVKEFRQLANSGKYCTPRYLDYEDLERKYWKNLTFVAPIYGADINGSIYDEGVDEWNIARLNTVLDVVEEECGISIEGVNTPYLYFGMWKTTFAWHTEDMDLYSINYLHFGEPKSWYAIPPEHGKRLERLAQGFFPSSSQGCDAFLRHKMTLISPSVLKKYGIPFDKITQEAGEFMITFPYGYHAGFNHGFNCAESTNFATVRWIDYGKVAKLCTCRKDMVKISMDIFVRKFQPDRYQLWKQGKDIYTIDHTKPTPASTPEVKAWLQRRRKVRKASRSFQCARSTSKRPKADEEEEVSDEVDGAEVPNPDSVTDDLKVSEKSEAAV
SUMO Mot1 rescue: inhibitors of SUMOylation pathway: yeast Mot1-301 growth rescue; S. cerevisiae Mot1-301 growth rescue, ATP luminescence, 38.5C; percent above DMSO median, 100 means doubled; growth rescue, % at 18.8 µM; actives 1% (n = 320,000); AID 2716;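 active means every valid replicate shows activation above 250% relative to neutral control wells; inactive means the rest, any valid replicate at or below 250%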;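 further: OY570 slx delta 5 strain wells were the positive control but not used for scaling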
PvdQ acylase: P. aeruginosa PvdQ acylase inhibition | purified PvdQ acylase, fluorescence plate reader | inhibition, % at 10 µM | actives 0.063% (n = 340,000) | AID 488965; in the data active means inhibition above about 30%, passing the limit was not always enough;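 further: 0% = vehicle neutral wells and 100% = reference inhibitor wells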
Mot1 SUMO dose: yeast SUMO pathway inhibition in dose response | shares compounds with SUMO Mot1 rescue | S. cerevisiae Mot1-301 galactose growth, ATP luminescence, 24 h; -100 = growth of slx-deleted rescue strain | growth activity, percent, % at 42 µM | 2,300 tested, under 10 active | AID 493004;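 active means Signal drops as the depositor expects, and the fitted half-maximal dose is no more than ten times the top valid tested dose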;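 further: more negative values mean stronger growth rescue toward the control strain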
Numbers without * were called inactive; · = no result given; + = active, no number; [ ] = dose if it differs, or a comment.

SMILES | p-CIP stab down | PHOSPHO1 inh | HDAC3 inhib | GASC-1 inh | SUMO Mot1 rescue | PvdQ acylase | Mot1 SUMO dose
Cc1ccc(S(=O)(=O)N2c3ccc(S(N)(=O)=O)cc3CC2C)cc1 (stereo not drawn) | 1 | 5 | -3 | 31 | + | 10 | 1
O=C1CC(N(CCc2ccccc2)C(=S)Nc2ccccc2)C(=O)N1c1ccc(F)cc1 (stereo not drawn) | -7 | -78 | -2 | 1 | 700* | -4 | 0
COc1ccc(NC(=O)COC(=O)c2cc(OC)c(OC)c(OC)c2)c([N+](=O)[O-])c1 | -6 | 38 | · | -1 | -31 | 6 | ·
N#CC1=C2SCN(Cc3ccco3)CN2C(=O)CC1c1cccc2ccccc12 (stereo not drawn) | 8 | 39 | 22 | 7 | 6 | -8 | ·
O=C(O)Cc1sc(Nc2ccccc2)nc1-c1cccs1 | -8 | 0 | 3 | -8 | 415* | 1 | -1
COc1ccc(/C=C2\SC(N)=NC2=O)cc1 | -1 | 34 | 1 | 13 | 97 | -5 | ·
O=c1[nH]cnc2cc(Cl)ccc12 | -3 | 16 | -5 | 6 | + | -3 | 0[21 µM]
CCCCN(C/C=C/c1ccccc1OC)Cc1ccccc1 | -2 | 24 | 1 | -4 | 529* | 2 | 0
O=C(N=C1SC2CS(=O)(=O)CC2N1CCc1ccccc1)C1CCCCC1 (stereo not drawn) | -1 | 19 | -1 | -6 | -9 | 5 | ·
Cc1cccc(NC(=O)CSc2nc(=O)n(CCN3CCOCC3)c3c2CCCC3)c1C | · | · | -4 | -6 | -6 | -6 | ·
CC1CCN(S(=O)(=O)c2ccc(NC(=O)c3cccs3)cc2)CC1 | -6 | -28 | -6 | 1 | 415* | -4 | 1
CCCS(=O)(=O)N1CCC(C(=O)N2CCc3ccccc3C2)CC1 | 1 | 35 | 5 | 7 | 397* | -13 | 0
Oc1c(Br)cc(Br)cc1C=Nc1ccc2[nH]ncc2c1 | -18 | 35 | -14 | 9 | 360* | 2 | -1
COc1cc2c(cc1OC)CN(S(=O)(=O)c1cccc(F)c1)CC2 | 6 | 29 | 1 | 1 | + | -1 | 0
CSCc1cc(N(C)c2ccccc2)nc(-c2ccccc2)n1 | -10 | 42 | -7 | -11 | 176 | -8 | ·
COc1ccc2[nH]cc(CCNS(=O)(=O)c3ccc(C)cc3)c2c1 | -7 | 24 | 0 | -18 | 484* | -17 | 0
CS(=O)(=O)N(CCc1ccccc1)CC(=O)NCc1cccnc1 | -12 | 27 | 1 | -4 | 854* | 5 | 0
NC(=O)C1CCN(C(=O)c2cccc(S(=O)(=O)N3CCCC3)c2)CC1 | · | · | · | · | · | -1 | ·
CC(=O)c1cccc(CN2CCC(C(=O)Nc3cccc(-c4ccn[nH]4)c3)CC2)c1 | -24 | 31 | -3 | 14 | -6 | 13 | ·
O=C(NCC1CCCO1)C1CC(=O)N(c2ccc(Cl)cc2)C1 (stereo not drawn) | 3 | 19 | -3 | 2 | 5 | -3 | ·
Cc1ccc(-c2nc3c(=O)n(-c4ccccc4)c4c(c(=O)n(C)c(=O)n4C)c3o2)cc1 | -17 | 46 | 0 | -14 | 796* | 16 | 1
NC(=O)c1ccc(N2CCCCC2)c(N2C(=O)C3C4C=CC(C4)C3C2=O)c1 (stereo not drawn) | -4 | -14 | -2 | 0 | · | -16 | ·
NS(=O)(=O)c1ccc(CNC(=O)c2scc3c2CCCC3)cc1 | 2 | -16 | -20 | -20 | 19 | -16 | ·
Cc1ccc(S(=O)(=O)NCC2(c3ccccc3)CCOCC2)cc1 | -8 | -20 | 1 | -2 | · | -8 | ·
COC(=O)CCC(=O)OC1(C)C(=O)C=C2C=C(C3CC3)N(Cc3ccc4c(c3)OCO4)C=C2C1=O (stereo not drawn) | 1 | 31 | 0 | -5 | 881* | -8 | 0
SMILES | p-CIP stab down | PHOSPHO1 inh | HDAC3 inhib | GASC-1 inh | SUMO Mot1 rescue | PvdQ acylase | Mot1 SUMO dose
C[C@H](CO)N1C[C@H](C)[C@@H](CN(C)C(=O)Nc2ccc(C(F)(F)F)cc2)Oc2ccc(NS(=O)(=O)c3cn(C)cn3)cc2C1=O | · | · | -1 | 8 | -5 | 1 | ·
COc1ccc(-c2c(C)nn3c(C)cc(C)nc23)cc1 | -11 | 13 | 3 | -11 | 519* | -1 | 0
CN(C)C(CNC(=O)C1CCN(S(=O)(=O)c2cccc(Cl)c2Cl)CC1)c1ccccc1 (stereo not drawn) | 0 | 42 | 1 | -1 | -20 | -13 | ·
CCSc1nc2ccccc2c(=O)n1C1CCOC(C)(C)C1 (stereo not drawn) | 0 | -5 | 6 | -13 | 545* | 19 | 0
O=C(N/N=C/c1cccc([N+](=O)[O-])c1)C1COc2ccccc2O1 (stereo not drawn) | 0 | -15 | 4 | 0 | 678* | -8 | 0
CC1(C)NC(=O)N(CC(=O)O)C1=O | -20 | 13 | 1 | 8 | 574* | -1 | 0
Cc1cc(NC(=O)CC2CCCC2)ccc1Br | 10 | 23 | 5 | -32 | 386* | -8 | -1
COc1ccc(NC2CCCN(C(=O)CCc3scnc3C)C2)cc1 (stereo not drawn) | -3 | 23 | · | -2 | 439* | -2 | 0
O=C(CSc1nnc(CNC(=O)c2c(F)cccc2F)o1)NCc1ccccc1Cl | -2 | 43 | 5 | 6 | -14 | 11 | ·
CN(Cc1ccc(C(C)(C)C)cc1)C(=O)c1ccc2c(=O)n3c(nc2c1)CCC3 | · | · | -2 | -3 | 399* | -8 | 0
COc1ccccc1CN(C)C(=O)C(NC(=O)Cc1cccc2ccccc12)C(C)C (stereo not drawn) | -3 | 35 | 5 | -29 | -9 | -12 | ·
Oc1ccc(/C=N/N2CCN(c3ccccn3)CC2)cc1 | 0 | 24 | · | -3 | 200 | -8 | ·
Cc1ccc(C(=O)NC2CCC(C)CC2)o1 (stereo not drawn) | · | · | -1 | -10 | 17 | 16 | ·
COc1cccc(C2/C(=C(/O)c3ccc4c(c3)CC(C)O4)C(=O)C(=O)N2CC2CCCO2)c1 (stereo not drawn) | -13 | -30 | 0 | 4 | -3 | 3 | ·
Cc1ccc(-c2nnn(CC(=O)N(c3ccccc3)C(C(=O)NCC3CCCO3)c3cccs3)n2)o1 (stereo not drawn) | -5 | 9 | 1 | 17 | -3 | -2 | ·
CCC(Cc1ccccc1)NC(=O)C1CCN(c2nn3c(=O)cc(C)nc3s2)CC1 (stereo not drawn) | 12 | -1 | 2 | 1 | 408* | -3 | 0
CCOC(=O)CSc1nc2ccccc2c(=O)n1CC(C)C | 6 | 11 | 4 | · | 573* | -5 | 0
CCc1ccc(N2C(=O)CC(N(CC3CCCO3)C(=O)/C=C/C(=O)O)C2=O)cc1 (stereo not drawn) | 2 | -8 | -3 | 3 | -3 | 1 | ·
